iPSC survival up – hiPSC single-cell survival enhancement | ATPlite luminescence; 100% = ROCK inhibitor wells, 0% = DMSO | survival enhancement, % at 20 µM | actives 0.044% (n = 360,000); in the data active = survival enhancement above about 18%;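 also: cells exposed to compounds for 16 hours before the ATP read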
CendR NRP1 mod – modulators of CendR peptide binding to human neuropilin-1. actives 0.85% (n = 360,000). FAM-RPARPAR peptide binding to NRP-1, fluorescence polarization. inhibition, % at 25 µM;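 active = inhibition or corrected inhibition above about 18%, plus a signal ratio from 0.5 to 1.5, limit read from the data, passing the limit was not always enough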
Target sequence (O14786 whole entry, looked up): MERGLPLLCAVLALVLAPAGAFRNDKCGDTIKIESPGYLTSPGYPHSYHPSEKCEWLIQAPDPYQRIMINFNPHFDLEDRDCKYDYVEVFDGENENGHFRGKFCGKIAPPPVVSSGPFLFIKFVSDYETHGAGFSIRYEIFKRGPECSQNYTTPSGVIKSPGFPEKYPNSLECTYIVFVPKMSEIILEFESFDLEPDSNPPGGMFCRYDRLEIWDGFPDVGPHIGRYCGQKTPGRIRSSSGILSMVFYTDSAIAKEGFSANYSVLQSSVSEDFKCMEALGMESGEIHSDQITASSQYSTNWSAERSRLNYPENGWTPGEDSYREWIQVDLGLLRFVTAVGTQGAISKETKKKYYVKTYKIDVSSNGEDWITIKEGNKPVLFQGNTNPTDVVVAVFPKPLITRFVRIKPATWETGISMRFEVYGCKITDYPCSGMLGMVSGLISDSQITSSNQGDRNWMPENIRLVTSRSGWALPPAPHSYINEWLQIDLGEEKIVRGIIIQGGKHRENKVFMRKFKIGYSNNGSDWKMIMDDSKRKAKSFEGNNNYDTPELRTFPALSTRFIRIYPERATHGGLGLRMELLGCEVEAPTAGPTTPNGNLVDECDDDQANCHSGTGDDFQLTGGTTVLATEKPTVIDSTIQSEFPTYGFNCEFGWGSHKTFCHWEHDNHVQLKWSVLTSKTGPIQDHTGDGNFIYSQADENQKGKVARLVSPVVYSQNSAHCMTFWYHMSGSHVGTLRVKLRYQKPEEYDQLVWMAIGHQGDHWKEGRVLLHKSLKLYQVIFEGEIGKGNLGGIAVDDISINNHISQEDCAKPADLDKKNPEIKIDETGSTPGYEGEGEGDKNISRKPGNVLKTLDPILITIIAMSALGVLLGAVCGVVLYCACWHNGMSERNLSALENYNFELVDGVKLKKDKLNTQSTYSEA
ABCB6 inh 2 – inhibitors of human ABC transporter ABCB6. Q9NP58. K562-ABCB6 porphyrin accumulation, flow cytometry, 1 h; stronger effect = lower value. fluorescence ratio to DMSO, % at 10 µM. actives 0.19% (n = 360,000);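 active = fluorescence ratio to DMSO below 75%, the collection mean minus 3 SD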;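 also: signal is porphyrin accumulated inside mitochondria; 100% equals median channel fluorescence of DMSO control wells; lower ratio means ABCB6 inhibition with less porphyrin fluorescence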
ARNT-TACC3 inh – disrupts binding between human ARNT and TACC3. Q9Y6A5. actives 0.66% (n = 390,000). inhibition, % at 9.99 µM. AlphaScreen His-ARNT PAS-B/GST-TACC3 binding, luminescence; TACC3 fragment carries E629A point mutation. AID 623870;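 active = mean inhibition of replicates at least 50% and at least half of replicates each reaching 50%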;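 also: 0% = complete ARNT plus TACC3 wells and 100% = ARNT alone without TACC3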
INS-1E GSIS act – GLuc luminescence reporter in INS-1E cells, primary screen for activators of glucose-dependent secretion of insulin; actives 0.61% (n = 370,000); activation, % at 16.6 µM; INS-1E GLuc reporter insulin secretion, 2-3 h;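 active = lowest replicate activation of at least 40%, so every replicate reaches that level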;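 also: 0% = median of neutral control wells and 100% = median of IBMX positive control wells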
AlphaScreen ctr – interferes with AlphaScreen signal, flagging false ARNT-TACC3 hits; shares compounds with ARNT-TACC3 inh; AC50, µM (titrated, usually from 68 µM), for the others: top-dose activity change, negative = signal decrease; actives 50% (n = 1,200); His-ARNT PASB-GST AlphaScreen artifact counter-screen, luminescence; AID 651705;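 active = every separate test run was called active for a drop in luminescence, with AC50 within twice the top valid dose, actives reach about 71 µM in these data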
Numbers without * were called inactive; x = no result shown. This is a sample that favours compounds with a hit; in the whole collection about 1.8% have one here.

SMILES	iPSC survival up	CendR NRP1 mod	ABCB6 inh 2	ARNT-TACC3 inh	INS-1E GSIS act	AlphaScreen ctr
CC(C)NC(=O)N(C)C[C@H]1Oc2ccc(NS(C)(=O)=O)cc2CC(=O)N([C@H](C)CO)C[C@@H]1C	x	x	x	-9.8	16.1	x
C=CCNC(=O)c1ccc2nc(-c3ccccc3)c(-c3ccccc3)nc2c1	-0.1	6.0	86.0	3.5	17.1	x
Cc1ccsc1C(=O)Nc1nnc(-c2ccco2)o1	1.2	-22.9	93.0	53.5*	x	48.1µM*
Cc1cccc(CNc2nc(-c3ccccn3)nnc2-c2ccccc2)c1	x	x	x	x	x	2.08µM*
N[C@@H]1CC[C@H](CCn2cc(-c3ccccn3)nn2)O[C@H]1CO	x	x	x	74.6*	-3.8	6.56µM*
Cc1noc(C)c1S(=O)(=O)N(C)C[C@H]1Oc2ccc(NC(=O)Nc3ccc(C(F)(F)F)cc3)cc2C(=O)N([C@H](C)CO)C[C@@H]1C	x	x	x	x	-8.1	x
O=C(c1ccco1)[C@@H]1[C@@H]2C(=O)N(c3ccccc3)C(=O)[C@@H]2C2c3ccccc3C=CN21 (stereo not given in full)	0.2	7.2	96.0	40.9*	x	-33.6%
O=C(CCc1ccccc1)Nc1nnc(-c2ccccn2)o1	2.9	-3.3	98.0	51.8*	-3.6	-5.7%
N#Cc1ccsc1NC(=O)c1ccccn1	0.5	-21.2	101.0	63.8*	x	-10.9%
O=S1(=O)N=C(N(CCO)/N=C/C=C/c2ccccc2)c2ccccc21	4.6	-21.5	102.0	55.4*	-15.9	39.1µM*
CCCC#Cc1ccc([C@H]2[C@H]3CN(C(=O)c4ccc5c(c4)OCO5)CCCCN3[C@H]2CO)cc1	x	x	x	3.3	-20.0	x
CSc1nc(N)n2nc(C)cc2n1	-0.9	15.7	95.0	x	0.6	x
C=CCNc1nc(-c2ccccn2)nnc1-c1ccccc1	-0.9	3.6	94.0	103.8*	x	1.34µM*
O=C(N[C@@H]1CC[C@H](CCn2cc(-c3ccccn3)nn2)O[C@H]1CO)c1cccnc1	x	x	x	83.8*	17.1	44.2µM*
N/C(=N\NS(=O)(=O)c1ccccc1Cl)c1ccccn1	-0.5	-6.9	101.0	55.3*	x	-9.0%
CN(CC(=O)Nc1ccccc1Cl)C(=O)COC(=O)c1cccs1	2.2	-0.8	97.0	-3.5	4.2	x
Cc1ccc(C(=O)N/C(=C\c2ccccc2)C(=O)OCc2ccccc2)cc1	1.7	11.4	98.0	-3.2	-23.4	x
Cc1ccc(C2(C)NC(=O)N(CC(=O)Nc3nc(-c4ccccn4)cs3)C2=O)cc1 (stereo not given)	-0.3	-2.1	104.0	53.5*	-11.5	32.8µM*
O=C(C1CCCC1)N1CCCCN2[C@H](CO)[C@H](c3ccc(C#CC4(O)CCCC4)cc3)[C@H]2C1	x	x	x	0.2	x	x
CC(=O)N(C)C[C@H]1Oc2ccc(N(C)C)cc2C(=O)N(C)C[C@H]1C	x	x	x	x	14.8	x
Cc1cc(=O)[nH]c(-n2ncc(C#N)c2N)n1	0.2	12.5	97.0	56.2*	16.2	-13.4%
O=C(Cc1ccccc1)Nc1nnc(-c2ccco2)o1	-0.4	5.8	108.0	65.5*	-1.9	-19.2%
CC(C)Oc1ccc(CNC(=S)N/N=C/c2cccnc2)cc1	4.1	9.4	113.0	-0.1	x	x
COc1ccc(CN(C)C[C@@H]2OCCCC[C@H](C)Oc3ccc(NC(=O)Nc4ccc(C(F)(F)F)cc4)cc3C(=O)N([C@H](C)CO)C[C@H]2C)cc1	x	x	x	-2.6	x	x
C[C@@H]1CN([C@@H](C)CO)C(=O)c2cccc(NC(=O)Nc3ccc(C(F)(F)F)cc3)c2O[C@@H]1CN(C)C(=O)NC1CCCCC1	x	x	x	2.2	-0.8	x
COCCNC(=O)Cc1c(C)c2c(cc(C)c3c(C)coc32)oc1=O	0.4	-5.2	94.0	-0.1	x	x
C[C@@H](C(=O)Nc1nc(-c2ccccn2)cs1)N1C(=O)C2CCCCC2C1=O (stereo not given in full)	-0.4	-9.1	101.0	63.2*	x	21.4µM*
Cc1cc(C)c2nc(C)cc(N/N=C/c3ccc(O)cc3)c2c1	-0.8	7.4	99.0	54.7*	28.2	32µM*
COCCn1c(N2CCN(c3ccc(OC)cc3)CC2)nc2c1c(=O)[nH]c(=O)n2C	-0.2	5.4	94.0	-13.3	x	x
O=C(O)c1cn[nH]c1-n1cnnn1	-1.0	4.8	89.0	60.8*	x	-9.2%

Source: PubChem BioAssay (several laboratories)
